This is a sample that favours compounds with a hit; in the whole collection about 2.8% have one here.
Platelet DG rel: modulates dense granule release in human platelets | inhibition, %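 (compounds screened at 7.5 µM in platelet-rich plasma)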 | 0.22% of 300,000 active | AID 1663 | human platelet-rich plasma, SFLLRN dense granule ATP release, luminescence;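 active means mean replicate score, as percent of positive control, at or above 50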
SENP6 inh: inhibitors of human SENP6 protease; Q9GZR1; Recombinant SENP6 catalytic domain, aminoluciferin luminescence; inhibition, % at 10 µM; 1.8% of 330,000 active; AID 2599;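 active means inhibition above about 50% at the single tested dose, limit read from the data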;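 further: plate controls were DMSO wells with enzyme for no effect and DMSO wells lacking enzyme for full effect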
HSP90 inh: HSP90 refolding inhibition in rabbit reticulocyte lysate; AID 1789; inhibition, % at 5.6 µM; luciferase refolding luminescence, 3 h; 0.91% of 290,000 active;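 active means inhibition above the screen-wide mean plus 3 SD, computed separately per campaign, cut at about 16% in these data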;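 further: 0% = DMSO wells and 100% = 60 µM geldanamycin wells; inhibitors lower the luminescence because luciferase stays unfolded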
SENP7 block: SENP7 protease inhibition; Q9BQF6; recombinant SENP7, Z-RLRGG-aminoluciferin luminescence, 40 min; inhibition, % at 5 µM; 1.5% of 330,000 active; AID 434973;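 active means inhibition above about 50% at the single test dose, limit read from the data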;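 further: plate controls were DMSO with enzyme for no effect and no enzyme buffer wells for full effect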
SENP8 block-1: blocks the human protease SENP8; Q96LD8; purified SENP8, Z-RLRGG-aminoluciferin cleavage, luminescence; inhibition, % at 10 µM; 1.2% of 330,000 active; in the data active means inhibition above about 50%
Target sequence (Q96LD8 whole entry, looked up): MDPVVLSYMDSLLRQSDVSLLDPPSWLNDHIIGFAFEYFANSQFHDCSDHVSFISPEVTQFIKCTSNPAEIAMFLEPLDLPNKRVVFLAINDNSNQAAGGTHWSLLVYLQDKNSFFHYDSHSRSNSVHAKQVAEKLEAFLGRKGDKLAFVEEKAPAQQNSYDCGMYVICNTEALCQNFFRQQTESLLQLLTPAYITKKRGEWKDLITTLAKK
SENP8 block-2: inhibitors of human SENP8 protease; recombinant SENP8, Nedd8 substrate fluorescence; Q96LD8; 0.64% of 360,000 active; inhibition, % at 20 µM; in the data active means inhibition mostly above about 40%, no sharp cut-off; inactive means mostly below about 27%
HSP90 inh confirm: HSP90 inhibition, confirmation assay | shares compounds with HSP90 inh | inhibition, % at 5.9 µM | rabbit reticulocyte lysate, luciferase refolding luminescence, 3 h | 64% of 2,300 active; in the data active means inhibition above about 18%;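 further: 0% = vehicle wells and 100% = reference inhibitor wells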
FLuc counter: firefly luciferase inhibition, HSP90 counter-screen | 48% of 2,300 active | inhibition, % at 5.9 µM | AID 1847 | purified native firefly luciferase, luminescence | shares compounds with HSP90 inh;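 active means inhibition above the mean inhibition of all tested sample wells plus 3 SD, cut at about 10% in these data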;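 further: 0% = DMSO with luciferase and 100% = wells lacking luciferase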
SENP8 conf: confirmation of human SENP8 protease inhibitors; inhibition, % at 12.5 µM; AID 488912; 40% of 6,200 active; shares compounds with SENP7 block; Recombinant SENP8, Z-RLRGG-aminoluciferin luminescence, 60 min;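 active means mean inhibition across replicates above about 50%, limit read from the data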
SENP6 confirm: confirmation of human SENP6 protease inhibitors; 58% of 6,200 active; inhibition, % at 12.5 µM; shares compounds with SENP7 block; recombinant SENP6, Z-RLRGG-aminoluciferin luminescence; AID 488915
SENP7 conf: human SENP7 inhibition, confirmed. shares compounds with SENP7 block. recombinant SENP7, Z-RLRGG-aminoluciferin luminescence, 40 min. inhibition, % at 12.5 µM. 69% of 6,200 active. AID 488917
Casp3 SENP sel: caspase-3 inhibition (SENP selectivity assay) | shares compounds with SENP7 block | purified caspase-3, Z-DEVD-aminoluciferin luminescence, 60 min | inhibition, % at 12.5 µM | 60% of 6,200 active | AID 488918;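 active means mean inhibition above about 50%, limit read from the data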;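 further: plate controls were enzyme with DMSO for no effect and wells without caspase-3 for full effect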
Target sequence (P42574 28-227 limits assumed): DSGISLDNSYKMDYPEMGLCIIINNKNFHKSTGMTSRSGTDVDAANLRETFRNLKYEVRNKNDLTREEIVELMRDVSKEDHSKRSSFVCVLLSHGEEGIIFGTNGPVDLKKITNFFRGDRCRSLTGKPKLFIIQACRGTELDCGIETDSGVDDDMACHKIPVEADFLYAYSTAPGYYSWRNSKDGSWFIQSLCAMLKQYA
SENP luc ctr: counter-screen for SENP inhibitors: luminescence interference; shares compounds with SENP7 block; Pre-incubated SENP8/Z-RLRGG-aminoluciferin, luciferase luminescence interference; inhibition, % at 12.5 µM; 39% of 6,200 active;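 active means mean inhibition above about 50% when retested at one dose, limit read from the data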;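 further: plate controls were DMSO wells with completed reaction for no effect and substrate without enzyme for full effect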
* = called active by the depositor; . = not tested or not shown.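 How the source made its calls, unless noted: active means mean inhibition above about 50% in the one-dose retest (limit read from the data); inactive means the rest.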

SMILES	Platelet DG rel	SENP6 inh	HSP90 inh	SENP7 block	SENP8 block-1	SENP8 block-2	SENP8 conf	SENP6 confirm	SENP7 conf	Casp3 SENP sel	SENP luc ctr	others
Oc1cc(O)cc(/C=C/c2ccc(O)cc2O)c1	.	70.5*	.	40.0	46.3	-498.7	61.8*	61.6*	87.1*	58.9*	76.6*
Cc1cc(C(=O)N=Nc2c(O)n(C)c3ccccc23)c(C)o1	7.8	90.6*	-5.8	89.8*	79.0*	28.0	54.5*	56.3*	48.3	5.2	9.5
COc1ccc(N2CCN(C(CNC(=O)Oc3ccccc3)c3cccnc3)CC2)cc1 (stereo unspecified)	-1.5	7.5	1.4	70.5*	1.5	6.8	-11.7	-1.8	-7.4	1.8	2.9
CCCCn1c(N)c(C(=O)NCCN2CCOCC2)c2nc3ccccc3nc21	-16.8	36.7	2.5	8.8	10.1	-477.6	.	.	.	.	.
CC(C)(C)NC(=S)N1Cc2ccccc2-n2nncc2C1	.	.	.	.	.	5.2	.	.	.	.	.
CS(=O)(=O)c1ccc(C2=C(CNC(=O)c3cccs3)[C@H]3CC[C@@H](C2)N3Cc2ccco2)cc1	.	.	.	.	.	-1.8	.	.	.	.	.
Cc1ccc2c(c1Cl)NC(C(=O)O)C1CC(Sc3ccccc3[N+](=O)[O-])C(Cl)C21 (stereo unspecified)	-0.5	4.5	3.1	2.6	5.9	30.0	.	.	.	.	.
COc1ccc(-c2cc(=Nc3cccc(C(=O)O)c3)c3cc(C)ccc3o2)cc1	-4.6	49.8	6.4	82.3*	63.7*	-407.8	9.6	52.9*	68.4*	51.3*	65.2*
CCCCCSc1cc(OC)c(CCN(C)C)cc1OC	-6.7	53.0*	-0.4	-0.5	2.5	20.7	10.2	5.4	8.2	3.9	4.0
CC1=NN(c2ccccc2)C(=O)C1/C=C1/C(=O)NC(=O)N(c2cc(C)cc(C)c2)C1=O (stereo unspecified)	-9.6	-18.3	9.6	-0.5	-5.5	27.8	.	.	.	.	.
Cc1ccc(S(=O)(=O)CC(=O)c2cc(C)c(OC(=O)N(C)C)c(C)c2)cc1	0.4	4.6	1.4	2.6	-5.7	9.7	.	.	.	.	.
Nc1c2c(nc3sc4c(c13)CCCCC4)CCCC2	-1.7	53.9*	1.9	19.2	34.7	13.0	41.6	33.7	66.7*	46.0	16.8
CC(C)(C)n1cc(C(=O)c2ccc3ccccc3c2O)cn1	-0.7	-33.1	49.2*	68.0*	57.3*	9.1	18.3	15.4	2.2	11.4	14.2	HSP90 inh confirm=59.8*;FLuc counter=58.0*
NCC(O)c1cc(O)c(O)cc1F (stereo unspecified)	.	-2.3	.	3.4	-4.8	15.7	.	.	.	.	.
COCCCn1c(N)c(C(=O)NCc2ccco2)c2nc3ccccc3nc21	9.5	92.8*	20.6*	87.0*	90.5*	.	15.3	26.1	17.2	-1.3	-0.8	HSP90 inh confirm=2.3;FLuc counter=-4.9
COc1cc2c(cc1O)[C@@H]1Cc3ccc(OC)c(O)c3CN1CC2	.	73.6*	.	49.4	64.3*	80.0*	9.5	29.4	16.9	6.0	3.5
CCOC(=O)[C@]12Cc3cc(Cl)ccc3[C@H]1N(C(C)C)C(=O)c1ccccc12	.	.	.	.	.	2.9	.	.	.	.	.
CN1CCc2cc(O)cc3c2[C@H]1Cc1ccc(O)c(O)c1-3	-0.7	1.2	.	-4.4	-11.7	-75.5	.	.	.	.	.

Screens as filed in PubChem BioAssay.
